Data from PubChem BioAssay (NCATS).
Results filed as inconclusive are left out. The source made the active and inactive calls. Unless noted, the call rests on the fitted dose curve; in most records, active means well fitted inhibition curve with a large enough effect; inconclusive means small, poorly fitted or top-dose-only effect; inactive means no such curve, though single readings can be large or run the other way.

How the values were obtained:
[1] = qHTS profiling of the MIPE4 collection as inhibitors of Plasmodium falciparum (3D7) proliferation (AID 743344; call rule not given here;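 further: scaled between DMSO vehicle wells and 0.29 µM artemisinin as full inhibition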); settings: P. falciparum 3D7 in erythrocytes, SYBR Green DNA fluorescence, 72 h; at 28.5 µM unless noted
Summary of the method: (§1)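 Parasite DNA was quantified by SYBR Green I fluorescence (ex 485, em 535 nm) after overnight lysis in saponin/Triton buffer at room temperature. Cultures at 0.3% parasitemia and 2.5% hematocrit were first exposed to compound for 72 h at 37 C; signals were normalised to artemisinin (0.29 uM) and vehicle wells.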

[2] = qHTS profiling of the MIPE4 collection as inhibitors of Plasmodium falciparum (DD2) proliferation (Rep 2) (AID 743346; call rule not given here); settings: P. falciparum Dd2 in erythrocytes, SYBR Green DNA, 72 h; at 28.5 µM unless noted
Summary of the method: as §1

[3] = qHTS profiling of the MIPE4 collection as inhibitors of Plasmodium falciparum (HB3) proliferation (AID 743347; call rule not given here;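 further: plate controls were DMSO vehicle wells for no effect and artemisinin wells for full effect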); settings: P. falciparum HB3 in erythrocytes, SYBR Green DNA, 72 h; at 28.5 µM unless noted
Summary of the method: as §1

[4] = High-throughput drug toxicity screening in the BPDCN cell line Gen2.2 (AID 1224824; call rule not given here;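 further: cells exposed to compounds for 48 h before reading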); settings: Gen2.2 BPDCN cells; at 45.8 µM (top of the series) unless noted
Summary of the method: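 Gen2.2 cells, 500 per well in phenol red-free RPMI with 10% FBS, exposed to compounds 48 h at 37 C, 5% CO2; viability by CellTiter-Glo luminescence. Percent activity scaled to DMSO (100%) and 9.2 uM bortezomib final (0%).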

[5] = High-throughput drug toxicity screening in the BPDCN cell line Cal-1 (AID 1224825; call rule not given here); settings: Cal-1 BPDCN cell viability, qHTS; at 45.8 µM (top of the series) unless noted
Summary of the method: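 CellTiter-Glo luminescence after 48 h compound exposure; percent activity scaled with DMSO as 100% and bortezomib (9.2 uM final) as 0%. Cal-1 cells seeded at 500/well in RPMI, 10% FBS, no phenol red.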

[6] = qHTS assay for measurement of the activity of small molecule inhibitors on Zika virus induced Caspase-3 activity in human iPSC derived neural progenitor cells (hNPCs) (AID 1224857); further: nearly all actives have a fitted effect of over 65% in size; further: potency means the concentration at half of the fitted maximal effect
Summary of the method: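 Caspase-3/7 induction by a 6-hour ZIKV infection was quantified with a luminescent Caspase-Glo 3/7 reagent incubated 30 minutes at room temperature. Compounds were preincubated with hNPCs for 1 hour; inhibition was calculated against uninfected and infected control wells.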

[7] = qHTS assay for measurement of the activity of small molecule inhibitors on Zika virus induced Caspase-3 activity in human astrocytoma cells (AID 1224859); further: potency means the concentration at half of the fitted maximal effect
Summary of the method: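 In SNB-19 cells plated at 250 cells/well and grown 16-20 h, compounds were applied 1 h before ZIKV (2 FFU/cell). Six hours later caspase-3/7 luminescence was recorded.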

[8] = qHTS Screen of the MIPE 4.0 Collection Against Ewings Sarcoma (RDES) (AID 1259252); further: nearly all actives have a fitted effect of over 35% in size; further: potency means the concentration at half of the fitted maximal effect
Summary of the method: (§2)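 Viability screen: 48 h incubation at 37C, 95% humidity, 5% CO2 with serially titrated compound, followed by CellTiter-Glo readout.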

[9] = qHTS Screen of the MIPE 4.0 Collection Against Ewings Sarcoma (TC71) (AID 1259253); further: nearly all actives have a fitted effect of over 40% in size; further: potency means the concentration at half of the fitted maximal effect
Summary of the method: as §2

[10] = qHTS Screen of the MIPE 4.0 Collection Against Ewings Sarcoma (EW8) (AID 1259255); further: nearly all actives have a fitted effect of over 35% in size; further: potency means the concentration at half of the fitted maximal effect;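 on viability: 100% = DMSO-treated cells and 0% = medium-only wells without cells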
Summary of the method: as §2

[11] = qHTS profiling of the MIPE4 collection as inhibitors of Plasmodium falciparum (DD2) proliferation (AID 743345; call rule not given here); settings: P. falciparum Dd2 in erythrocytes, SYBR Green DNA, 72 h; at 28.5 µM unless noted
Summary of the method: as §1

Question: With `C[C@]12C=CC(=O)N[C@@H]1CC[C@H]1[C@H]3CC[C@@H](C(=O)Nc4cc(C(F)(F)F)ccc4C(F)(F)F)[C@@]3(C)CC[C@@H]12` as the compound, how does the parasite growth, % of DMSO control [1] read?
Answer: 9.6%

Question: And the parasite growth, % of control (lower = inhibition) [2]?
Answer: 23.9%

Question: What about the growth, % of control [3] of the same compound?
Answer: 26.4%

Question: What about the cell viability, % of control (lower = more cytotoxic) [4] of the same compound?
Answer: 58.7%

Question: And the viability (% of control) [5]?
Answer: 93%

Question: What about the Potency [6] of the same compound?
Answer: inactive

Question: What about the Potency [7] of the same compound?
Answer: inactive

Question: What about the Potency [8] of the same compound?
Answer: inactive

Question: And the Potency [9]?
Answer: inactive

Question: What about the Potency [10] of the same compound?
Answer: inactive

Question: Which parasite growth, % of DMSO control [1] does the source give for `Cc1cc(C(=O)NOCCO)c(Nc2ccc(I)cc2F)n(C)c1=O` here?
Answer: 51.4%

Question: And the parasite growth remaining, % of DMSO control (lower = more inhibition) [11]?
Answer: 87.7%

Question: And the growth, % of control [3]?
Answer: 66.5%

Question: And the cell viability, % of control (lower = more cytotoxic) [4]?
Answer: 7.2%

Question: And the viability (% of control) [5]?
Answer: 30.2%

Question: And the Potency [6]?
Answer: inactive

Question: And the Potency [7]?
Answer: inactive

Question: What about the Potency [8] of the same compound?
Answer: inactive

Question: What about the Potency [9] of the same compound?
Answer: inactive

Question: What about the Potency [10] of the same compound?
Answer: inactive

Question: Which parasite growth, % of DMSO control [1] does the source give for `Cn1cc(C2=C(c3c4n(c5ccccc35)CCC(CN)C4)C(=O)NC2=O)c2ccccc21` (stereo not drawn) here?
Answer: 3.66%

Question: What about the growth, % of control [3] of the same compound?
Answer: 3.72%

Question: And the cell viability, % of control (lower = more cytotoxic) [4]?
Answer: 3.32%

Question: What about the viability (% of control) [5] of the same compound?
Answer: 2.84%

Question: And the Potency [6]?
Answer: inactive

Question: What about the Potency [7] of the same compound?
Answer: inactive

Question: What about the Potency [8] of the same compound?
Answer: 16.6 µM (active)

Question: And the Potency [9]?
Answer: 16.6 µM (active)

Question: What about the Potency [10] of the same compound?
Answer: 18.7 µM (active)

Question: With `COc1cc(O)c2c(c1)C1OC1C[C@H](O)[C@H](O)C(=O)C=CC[C@H](C)OC2=O` (stereo partly drawn) as the compound, how does the parasite growth, % of DMSO control [1] read?
Answer: 5.71%

Question: And the growth, % of control [3]?
Answer: 2.42%

Question: What about the cell viability, % of control (lower = more cytotoxic) [4] of the same compound?
Answer: 3.33%

Question: And the viability (% of control) [5]?
Answer: 5.65%

Question: What about the Potency [6] of the same compound?
Answer: inactive

Question: And the Potency [7]?
Answer: inactive

Question: And the Potency [8]?
Answer: 16.6 µM (active)

Question: And the Potency [9]?
Answer: 11.8 µM (active)

Question: What about the Potency [10] of the same compound?
Answer: 7.43 µM (active)

Question: Which parasite growth remaining, % of DMSO control (lower = more inhibition) [11] does the source give for `CC[C@@]1([C@@H]2O[C@@H]([C@H]3O[C@@](O)(CO)[C@H](C)C[C@H]3C)C[C@H]2C)CC[C@H]([C@]2(C)CC[C@]3(C[C@H](O)[C@@H](C)[C@@H]([C@@H](C)[C@@H](OC)[C@H](C)C(=O)O)O3)O2)O1` here?
Answer: 5.25% [at 9.64 µM]

Question: And the parasite growth, % of control (lower = inhibition) [2]?
Answer: 9.17% [at 9.64 µM]

Question: And the growth, % of control [3]?
Answer: 3.89% [at 9.64 µM]

Question: What about the cell viability, % of control (lower = more cytotoxic) [4] of the same compound?
Answer: 27.8% [at 23.2 µM]

Question: And the viability (% of control) [5]?
Answer: 65.7% [at 23.2 µM]

Question: What about the Potency [6] of the same compound?
Answer: inactive

Question: What about the Potency [7] of the same compound?
Answer: inactive

Question: And the Potency [8]?
Answer: 0.257 µM (active)

Question: And the Potency [9]?
Answer: 0.257 µM (active)

Question: And the Potency [10]?
Answer: 0.162 µM (active)

Question: With `CCCCOc1ccc(C(=O)Nc2ccc(F)cc2F)cc1` as the compound, how does the parasite growth, % of DMSO control [1] read?
Answer: 108%

Question: And the parasite growth remaining, % of DMSO control (lower = more inhibition) [11]?
Answer: 95.7%

Question: And the growth, % of control [3]?
Answer: 94.1%

Question: And the cell viability, % of control (lower = more cytotoxic) [4]?
Answer: 152%

Question: And the viability (% of control) [5]?
Answer: 105%

Question: And the Potency [6]?
Answer: inactive

Question: And the Potency [7]?
Answer: inactive

Question: What about the Potency [8] of the same compound?
Answer: inactive

Question: And the Potency [9]?
Answer: inactive

Question: And the Potency [10]?
Answer: inactive

Question: Which results are given for `N#Cc1cc(NC(=O)Nc2nnc(-c3ccncc3)s2)ccc1-c1cn[nH]c1`?
Answer: parasite growth, % of DMSO control [1]: 45.1%; parasite growth, % of control (lower = inhibition) [2]: 74.6%; growth, % of control [3]: 41.3%; cell viability, % of control (lower = more cytotoxic) [4]: 92.3%; viability (% of control) [5]: 111%; Potency [6]: inactive; Potency [7]: inactive; Potency [8]: inactive; Potency [9]: inactive; Potency [10]: inactive

Question: With `CCCc1nc(C(C)(C)O)c(C(=O)O)n1Cc1ccc(-c2ccccc2-c2nn[nH]n2)cc1` as the compound, how does the parasite growth, % of DMSO control [1] read?
Answer: 87.7%

Question: And the parasite growth remaining, % of DMSO control (lower = more inhibition) [11]?
Answer: 93.7%

Question: And the growth, % of control [3]?
Answer: 61.6%

Question: And the cell viability, % of control (lower = more cytotoxic) [4]?
Answer: 110%

Question: And the viability (% of control) [5]?
Answer: 103%

Question: And the Potency [6]?
Answer: inactive

Question: And the Potency [7]?
Answer: inactive

Question: And the Potency [8]?
Answer: inactive

Question: What about the Potency [9] of the same compound?
Answer: inactive

Question: And the Potency [10]?
Answer: inactive

Question: With `Cc1[nH]c(C=C2C(=O)Nc3ccccc32)c(C)c1CCC(=O)O` as the compound, how does the parasite growth, % of DMSO control [1] read?
Answer: 7.83%

Question: And the parasite growth, % of control (lower = inhibition) [2]?
Answer: 138%

Question: What about the growth, % of control [3] of the same compound?
Answer: 27.3%

Question: What about the cell viability, % of control (lower = more cytotoxic) [4] of the same compound?
Answer: 12.9%

Question: And the viability (% of control) [5]?
Answer: 5.24%

Question: And the Potency [6]?
Answer: 16.6 µM (active)

Question: And the Potency [7]?
Answer: 11.8 µM (active)

Question: And the Potency [8]?
Answer: 0.209 µM (active)

Question: What about the Potency [9] of the same compound?
Answer: 0.296 µM (active)

Question: What about the Potency [10] of the same compound?
Answer: 0.235 µM (active)
